# Many of the other results were omitted from the sample, so hits are more common in it than they were.
# Dicer processing: inhibitors of Dicer pre-microRNA processing, primary screen, biochemical, cat-ELCCA, chemiluminescence | 6% of 47,000 active | AID 1347074, 2019 | Endoribonuclease Dicer (Homo sapiens), Q9UPY3 | cat-ELCCA pre-miR-21 Dicer processing; active compounds read high | z-score at 25 µM; in the data active = z-score above about 3, passing the limit was not always enough;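 also: higher signal means more uncleaved substrate so more Dicer inhibition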
# Target sequence (Q9UPY3 whole entry, looked up): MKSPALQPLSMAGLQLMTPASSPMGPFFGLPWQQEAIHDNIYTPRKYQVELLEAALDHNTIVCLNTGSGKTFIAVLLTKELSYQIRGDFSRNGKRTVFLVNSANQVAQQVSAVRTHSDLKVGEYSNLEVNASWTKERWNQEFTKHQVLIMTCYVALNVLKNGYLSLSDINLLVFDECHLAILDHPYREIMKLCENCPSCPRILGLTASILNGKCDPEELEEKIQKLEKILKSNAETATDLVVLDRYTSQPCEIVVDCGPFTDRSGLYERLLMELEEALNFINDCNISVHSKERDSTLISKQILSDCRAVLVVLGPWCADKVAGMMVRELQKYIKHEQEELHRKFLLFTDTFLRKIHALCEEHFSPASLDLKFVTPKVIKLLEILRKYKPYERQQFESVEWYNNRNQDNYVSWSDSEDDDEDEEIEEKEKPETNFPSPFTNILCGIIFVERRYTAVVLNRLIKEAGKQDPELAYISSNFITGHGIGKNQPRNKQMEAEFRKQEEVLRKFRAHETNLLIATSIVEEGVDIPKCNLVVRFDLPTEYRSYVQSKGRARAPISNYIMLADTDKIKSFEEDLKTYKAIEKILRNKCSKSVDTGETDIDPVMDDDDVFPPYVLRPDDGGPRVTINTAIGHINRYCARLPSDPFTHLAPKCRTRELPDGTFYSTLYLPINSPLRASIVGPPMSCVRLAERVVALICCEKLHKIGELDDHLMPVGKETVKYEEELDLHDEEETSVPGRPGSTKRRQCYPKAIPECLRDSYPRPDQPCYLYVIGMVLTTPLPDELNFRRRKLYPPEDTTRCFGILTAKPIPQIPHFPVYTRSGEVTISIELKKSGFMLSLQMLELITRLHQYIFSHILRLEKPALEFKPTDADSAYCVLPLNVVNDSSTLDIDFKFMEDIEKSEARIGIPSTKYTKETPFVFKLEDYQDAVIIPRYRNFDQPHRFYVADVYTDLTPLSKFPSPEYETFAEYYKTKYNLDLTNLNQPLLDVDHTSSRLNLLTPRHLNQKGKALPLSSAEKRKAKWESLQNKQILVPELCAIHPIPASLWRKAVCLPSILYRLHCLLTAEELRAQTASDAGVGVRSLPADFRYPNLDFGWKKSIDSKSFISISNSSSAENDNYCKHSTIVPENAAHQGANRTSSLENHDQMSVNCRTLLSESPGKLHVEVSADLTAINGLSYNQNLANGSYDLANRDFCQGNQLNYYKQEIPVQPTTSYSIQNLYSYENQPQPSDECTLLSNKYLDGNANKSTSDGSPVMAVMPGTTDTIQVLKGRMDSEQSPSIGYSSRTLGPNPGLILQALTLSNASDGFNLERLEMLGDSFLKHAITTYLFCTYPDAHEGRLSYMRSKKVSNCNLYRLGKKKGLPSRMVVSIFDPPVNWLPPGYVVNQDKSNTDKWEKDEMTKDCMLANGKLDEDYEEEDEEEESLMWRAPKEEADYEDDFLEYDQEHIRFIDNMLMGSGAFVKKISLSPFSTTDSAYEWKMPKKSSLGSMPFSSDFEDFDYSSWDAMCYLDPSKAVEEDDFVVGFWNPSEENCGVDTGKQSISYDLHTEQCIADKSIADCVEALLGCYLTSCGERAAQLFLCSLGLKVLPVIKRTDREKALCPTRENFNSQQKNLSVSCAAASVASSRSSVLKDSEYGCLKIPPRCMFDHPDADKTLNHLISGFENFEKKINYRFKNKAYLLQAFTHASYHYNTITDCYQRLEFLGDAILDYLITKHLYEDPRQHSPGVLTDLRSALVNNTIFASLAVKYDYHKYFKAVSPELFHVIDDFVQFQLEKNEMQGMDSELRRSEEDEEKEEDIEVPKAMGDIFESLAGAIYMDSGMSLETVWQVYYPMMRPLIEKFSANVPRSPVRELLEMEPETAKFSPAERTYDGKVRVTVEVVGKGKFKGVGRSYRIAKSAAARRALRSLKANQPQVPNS
# Numbers stand for hits; 0 = inactive.
SMILES,Dicer processing
O=C1CC(c2c[nH]c3ccccc23)C(=O)N1c1ccccc1 (configuration not stated),0
S=c1[nH]nc(Nc2ccccc2Cl)s1,0
CN(C)c1ccc(NC(=O)CC2Sc3ccccc3NC2=O)cc1 (configuration not stated),0
CCOC(=O)C1=CS/C(=C2/C(=S)C(C)(C)Nc3c(OCC)cccc32)S1,3.7
COC(=O)Cn1cc(C(=O)C2CCCCC2)c2ccccc21,0
CN(CCO)c1c[nH]c(=O)[nH]c1=O,0
Nc1ncnc2nc(N3CCCC3)ncc12,0
CC1(C)CC(=O)C(C(C2=C(O)CC(C)(C)CC2=O)c2cccc(O)c2O)C(=O)C1 (configuration not stated),4.26
COC(=O)c1c(OC)ccc(N=C/C(C(C)=O)=C(\C)O)c1OC,0
Oc1ccccc1-c1nc(/C=C/c2ccccc2)no1,0
C#CCOc1cccc2oc(CCC)cc(=O)c12,0
CC[n+]1c(/C=C/c2ccc(N(C)C)cc2)sc2ccccc21,0
O=C1c2ccccc2C(=O)N1Cc1cccnc1,0
COC(=O)c1c(NC(=O)COc2ccccc2Br)sc2c1CCCC2,0
OCCN1CCN(c2ncc(C(F)(F)F)cc2Cl)CC1,0
COC(=O)c1ccc(S(=O)(=O)N(CCO)CCO)n1C,0
Cc1ccc(-c2nc3cc(NC(=O)c4ccc([N+](=O)[O-])o4)ccc3o2)cc1,0
O=S(=O)(c1ccccc1)N1CCSC1c1ccc(Cl)cc1 (configuration not stated),0
COc1cc(/C=C/c2cc(C(F)(F)F)[nH]c(=O)n2)ccc1O,0
O=C(CSc1nc2ccccc2[nH]1)Nc1ncccn1,0
CCOC(=O)C(NC(=O)c1ccccc1Cl)(Nc1ccc(C)cn1)C(F)(F)F (configuration not stated),3.04
O=C(CSc1ccccn1)N1CCN(S(=O)(=O)c2ccccc2)C1,3.4
Cc1ccc(NS(C)(=O)=O)cc1[N+](=O)[O-],0
CC(Nc1ncnc2ccccc12)C(=O)O (configuration not stated),3.33
Cc1cc(-c2ccccc2)n(-c2cccc3cccnc23)n1,0
SMILES,Dicer processing
COc1ccc(CCN=Cc2ccc(Oc3nccc(C(F)(F)F)n3)cc2)cc1OC,0
COc1ccc(OCC(O)Cn2c(NC3CCCCC3)nc3c2c(=O)n(C)c(=O)n3C)cc1 (configuration not stated),3.32
COc1ccc(-c2cn3cccc(C)c3n2)cc1,0
COc1ccc(Cl)cc1NC(=O)C(=O)NCC1CCCO1 (configuration not stated),0
Cc1ccc(S(=O)(=O)c2nc(-c3ccccc3)oc2N2CCOCC2)cc1,0
Cc1ccc2c(c1)-c1cc(C)nn1C(c1cccc(O)c1O)N2 (configuration not stated),32
CC(C)(C)SCCNC(=O)C(C)(C)C,0
O=c1cc(C(F)(F)F)[nH]n1-c1ccccc1,0
Fc1ccc(-c2csc3ncnc(N4CCN(c5ccccn5)CC4)c23)cc1,0
Oc1ccc(Br)cc1CN1CCN(Cc2ccc3c(c2)OCO3)CC1,0
O=C(Nc1c(-c2ccccc2)nc2ccc(Cl)cn12)c1ccco1,0
CCc1ccn2cc(-c3ccc(C)cc3)nc2c1,0
Nc1ccc2nc(-c3ccc(Cl)cc3)[nH]c2c1,0
Cc1ccc2oc3c(c(=O)c2c1)C(c1ccccc1F)N(c1ccccn1)C3=O (configuration not stated),3.27
CC(=O)OC[C@H](OC(C)=O)[C@H](OC(C)=O)[C@@H](CNC(=O)c1ccc(C)c(C)c1)OC(C)=O,0
O=C(O)CSc1nnc2nnc3ccccc3n12,0
CSc1nc(C=Nc2ccc(Cl)cc2)c(O)n1Cc1ccccc1Cl,4.71
C=CCN1C(=O)C2(/C(=C(/O)c3ccccc3)C(=O)C(=O)N2CCN2CCOCC2)c2ccccc21 (configuration not stated),0
FC(F)(F)c1cccnc1SCc1ccc(Cl)cc1,0
O=C(O)CSc1nnc2c(n1)[nH]c1ccccc12,0
COc1ccc(-c2oc3ncn4nc(-c5ccncc5)nc4c3c2-c2ccc(OC)cc2)cc1,0
O=c1oc(-c2cccc(C(F)(F)F)c2)nn1-c1ncccc1C(F)(F)F,0
COC(=O)CSc1nc(C)cc(Oc2ccccc2)n1,3.73

# Compound activity: PubChem, Center for Chemical Genomics, University of Michigan
